The text below walks through data of PubChem BioAssay (NCATS).

Records with an inconclusive call do not appear. A call without a number means that no potency is given here. The source made the active and inactive calls. Calls follow the shape of the dose curve; as a rule, active = well fitted inhibition curve with a large enough effect; inconclusive = small, poorly fitted or top-dose-only effect; inactive = no such curve, though single readings can be large or run the other way.
Potency is read from the fitted curve at half-maximal effect.

Chain of Thioredoxin reductase 1, cytoplasmic (Rattus norvegicus) (O89049 whole entry, looked up): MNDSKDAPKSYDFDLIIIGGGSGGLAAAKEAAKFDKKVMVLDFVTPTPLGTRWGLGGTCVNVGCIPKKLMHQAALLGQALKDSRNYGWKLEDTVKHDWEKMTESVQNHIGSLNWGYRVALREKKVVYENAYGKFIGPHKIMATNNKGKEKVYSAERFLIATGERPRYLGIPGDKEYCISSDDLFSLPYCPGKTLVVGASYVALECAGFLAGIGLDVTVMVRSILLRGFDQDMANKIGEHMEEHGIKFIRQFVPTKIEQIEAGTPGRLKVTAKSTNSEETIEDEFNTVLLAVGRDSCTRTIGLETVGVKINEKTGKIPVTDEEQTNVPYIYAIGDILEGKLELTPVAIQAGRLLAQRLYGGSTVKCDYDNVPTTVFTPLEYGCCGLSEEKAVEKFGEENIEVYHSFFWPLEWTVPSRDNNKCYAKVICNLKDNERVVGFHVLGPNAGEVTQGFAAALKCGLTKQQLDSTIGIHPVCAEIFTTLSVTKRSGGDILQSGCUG

This experiment concerns the target Thioredoxin reductase 1, cytoplasmic (Rattus norvegicus) (UniProt O89049). Briefly: qHTS Assay for Inhibitors of Mammalian Selenoprotein Thioredoxin Reductase 1 (TrxR1) (AID 488773). Also: nearly all actives have a fitted effect of over 40% in size. Conditions: purified TrxR1 enzyme activity; Potency: inhibition; series mostly up to 57.1 µM. The text has this: The selenoprotein thioredoxin reductase (TrxR; EC 1.8.1.9) is a FAD containing homodimeric pyridine nucleotide-disulfide oxidoreductase with many cellular roles. Together with NADPH and its prime substrate thioredoxin (Trx), the enzyme forms the core of the Trx system. The mammalian Trx system exerts a wide spectrum of functions including redox regulation, antioxidant defense, regulation of transcription factors as well as support of cell growth and replication. Many of these functions involve the reduction of Trx, which may subsequently reduce a number of different substrates including ribonucleotide reductase, peroxiredoxins or NFkB. Mammalian TrxR itself also has a broad substrate specificity, reducing both protein and non-protein substrates, including low molecular weight compounds such as dehydroascorbate, lipoic acid, ubiquinone, and juglone. In addition, several drugs in clinical use for anticancer treatment are indeed known to target TrxR1.
This BioAssay is a validation of an NADPH fluorescence-based, dual-purpose qHTS rTrxR1 assay designed to find potential inhibitors and substrates of rTrxR1. For this particular BioAssay, actives are potential inhibitors. See related BioAssay for substrate data deposition.
Assay protocol: 2 uL of reagents (buffer in column 4 as negative control and 90 nM rTrxR1 in columns 1-3 and 5-48) were dispensed into Greiner black solid-bottom 1,536-well assay plates, followed by 1 uL of NADPH (400 uM final concentration) to each well. The plates were centrifuged at 1000 rpm for 15 seconds and subsequently incubated for 5 min at room temperature (~22 deg C) to allow for rTrxR1 reduction. Compounds (23 nL) were then transferred via Kalypsys pin tool equipped with 1536-pin array (10 nL slotted pins, V&P Scientific, San Diego, CA). In addition, a duplicate 2-fold serial dilution of the control compounds auranofin, a known gold-based TrxR1 inhibitor, and juglone (5-hydroxy-1,4-naphthoquinone), a natural TrxR1 substrate, were pin-transferred to columns 2 and 3, respectively. After incubation for 15 min at room temperature (~22 deg C), 1 uL of selenite (400 uM final concentration) were dispensed to each well. The plate was immediately transferred to a ViewLux high-throughput CCD imager (PerkinElmer), wherein kinetic measurements of NADPH fluorescence (Ex 340 nm, Em 450 nm) were acquired (8 minute kinetic read, see Table 1). Read 1 was utilized to assess the capacity of a compound to serve as an rTrxR1 substrate, i.e. a decrease in NADPH fluorescence compared to the no-compound background is an indication of a substrate behavior for that particular compound. For inhibitory activity of a compound, delta values, computed as the difference in fluorescence intensity between the first and last reads of an 8-minute time kinetic window, were used. All reagents were diluted in an assay buffer consisting of 50 mM Tris-HCl, pH 7.5, 2 mM EDTA, and 0.01% Tween-20.
Throughout the screen, reagent bottle and all liquid lines were made light-tight to minimize reagent degradation. All screening operations were performed on a fully integrated robotic system (Kalypsys, San Diego, CA) containing one RX-130 and two RX-90 anthropomorphic robotic arms (Staubli, Duncan, SC). Library plates were screened starting from the lowest and proceeding to the highest concentration, and a 'double-pinning' step of the highest concentration was required to access higher concentrations of compounds. Vehicle-only plates, with DMSO being pin-transferred to the columns 5-48, were inserted uniformly at the beginning and the end of each library in order to monitor and record any shifts in the background, which can be affected by reagent dispensers or loss in enzyme activity over time. Screening data were corrected, normalized, and concentration-effect relationships were derived by using publicly-available curve fitting algorithms developed in-house (http://ncgc.nih.gov/pub/openhts).
(In general: qHTS replaces the single test concentration by a dilution series.)
Take `N[C@H](C(=O)O)[C@H](Cc1ccccc1)C(=O)O`: the Potency result is “inactive”.
The result for `CCSC(=N)N` reads “inactive”; that for `NCCCCN`, “inactive”; that for `O=C(O)C1CCNCC1`, “inactive”.
As to `CCCn1c(=O)c(C)cn2nc(N)nc12`, the Potency entry was “inactive”.
The result for `O=C(O)C1=CCCNC1` reads “inactive”.
The result for `Cc1ccc2c(c1)C(N1CCN(C)CC1)=Nc1cccnc1N2` reads “inactive”.
The result for `CCCCCCCCCCC/C=C\C(C)(C)/C=C\CCCC(=O)O` reads “inactive”; that for `C=C(C)C1CC=C(C(=O)O)CC1` (stereo not given), “inactive”.
On to `[Li+]`, for which the Potency result is “inactive”.
With `CC(=O)NCCc1c[nH]c2ccc(O)cc12`, the Potency entry was “inactive”.
Take `CCn1c(=O)[nH]c2cc(Cl)c(Cl)cc21`: the Potency result is “inactive”.
The result for `CCCCCCCCCCCCCCCCCCOC[C@H](COP(=O)([O-])OCC[N+](C)(C)C)OC` reads “inactive”; that for `CC1CCN=C(N)S1` (stereo not given), “inactive”; that for `CNc1ncnc2c1ncn2[C@H]1C[C@H](OP(=O)(O)O)[C@@H](COP(=O)(O)O)O1`, “inactive”.
For `O=C(O)C1=CCNCC1`, the Potency result is “inactive”.
Then `NC1(C(=O)O)CCc2cc(C(=O)O)ccc21` (stereo not given), with 16.8 µM (active); and `COc1cc(/C=C(\C#N)C(=O)Nc2nnc(C(F)(F)F)s2)ccc1OCc1ccc(C(F)(F)F)cc1C(F)(F)F`, with “inactive”; and `CC(=O)C(C)=O`, with “inactive”.
Then `Cc1nc2c(OCc3ccccc3)cccn2c1CC#N`, with “inactive”; and `CC(=O)O[C@H]1CC2(C)[C@@H](C[C@@H](O)[C@H]3[C@@]4(C)CC[C@@H](O)[C@@H](C)[C@@H]4CC[C@@]32C)C1=C(CCC=C(C)C)C(=O)O` (stereo not given in full), with “inactive”; and `NC1C=CC=C(C(=O)O)C1` (stereo not given), with “inactive”.
On to `Nc1ncnc2c1c(-c1ccc(Oc3ccccc3)cc1)cn2C1CCCC1`, for which the Potency result was “inactive”.
Then `Fc1ccc(CN(C2=NCCN2)c2c(Cl)cccc2Cl)cc1`, with “inactive”; and `Oc1cc(O)c2c(c1)O[C@H](c1ccc(O)c(O)c1)[C@@H](O)C2`, with “inactive”; and `CC(C)NC[C@H](O)COc1cccc2ccccc12`, with “inactive”.
Take `CC(C)NC[C@H](O)COc1ccc(CC(N)=O)cc1`: the Potency entry was “inactive”.
Take `COc1cc(C(O)C(=O)O)ccc1O` (stereo not given): the Potency entry is “inactive”.
The result for `COc1cc(N)c(Cl)cc1C(=O)OCCN1CCCCC1` reads “inactive”.
As to `O=C1OC(=O)C2C3CCC(O3)C12` (stereo not given), the Potency result was “inactive”.
The result for `O=C(O)C1CN(CCCP(=O)(O)O)CCN1` (stereo not given) reads “inactive”.
Regarding `CCN(CC)CCOC(=O)c1cc(Cl)c(N)cc1OC`, the Potency result was “inactive”.
Then `Cn1c(=O)c2c(nc(/C=C/c3cccc(Cl)c3)n2C)n(C)c1=O`, with “inactive”; and `C[C@H](O)C(=O)C1=Nc2c(nc(N)[nH]c2=O)NC1`, with “inactive”.
For `CC(C)NCC(O)COc1ccc(CC(N)=O)cc1` (stereo not given), the Potency entry is “inactive”.
Then `NC(=O)c1ccccc1`, with “inactive”; and `COc1ccc2c(c1)c(CC(=O)O)c(C)n2Cc1ccc(Cl)cc1`, with “inactive”.
The result for `COc1ccc2c(c1)CCC1C2CC[C@@]2(C)C1CC[C@@H]2NCCCCCCN1C(=O)C=CC1=O` (stereo not given in full) reads “inactive”; that for `CNCCNS(=O)(=O)c1cccc2cnccc12`, “inactive”; that for `CCCCCCCCCCCCCCSCC(=O)O`, “inactive”.
